# Measured values taken from PubChem BioAssay AID1159580 (chemical genetic matrix, 2015).
# “And” between values parts separate entries of the source, which are not always exact repeats. Equal entries are not always repeated. Screen size: about 5,500 compounds; about 2,000 (36%) were called active. Not shown: some 18% with an inconclusive outcome. The list shows a part of the results. Unmarked numbers belong to inactive results. Cut-off read from the data, not from the text of the source: active = normalized growth mostly below about 0.91 (no sharp cut-off); inconclusive = no clear call, values can overlap the other calls; inactive = mostly above about 0.92.
# Assay: chemical genetic growth profiling, strain panel (AID 1159580);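 note: tested at 20 µM; growth read once vehicle control cultures reached saturation at 30 °C; 1 = growth at the plate median or of vehicle wells; lower values mean less growth of the strain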
# Details: S. cerevisiae deletion strains, growth OD
smiles,measurement,setting,value
CO[C@H]1/C=C/O[C@@]2(C)Oc3c(C)c(O)c4c(O)c(c(/C=N/N5CCN(C)CC5)c(O)c4c3C2=O)NC(=O)/C(C)=C\C=C\C(C)[C@H](O)[C@@H](C)[C@@H](O)[C@@H](C)[C@@H](OC(C)=O)[C@@H]1C (stereo partly specified),normalized growth,"locus YAL013W, strain DEP1, hits give low values",1
same,normalized growth,"locus YAL021C, strain ccr4, hits give low values",1.01
same,normalized growth,"locus YAL026C, strain drs2, hits give low values",1.02
same,normalized growth,"locus YAL030W, strain snc1, hits give low values",1.02
same,normalized growth,"locus YBL061C, strain skt5, hits give low values",1.03
same,normalized growth,"locus YBR009C, strain hhf1, hits give low values",1.02
same,normalized growth,"locus YBR021W, strain FUR4, hits give low values",0.998
same,normalized growth,"locus YBR023C, strain chs3, hits give low values",1.03
same,normalized growth,"locus YBR171W, strain sec66, hits give low values",1.03
same,normalized growth,"locus YBR229C, strain ROT2, hits give low values",1
same,normalized growth,"locus YBR231C, strain swc5, hits give low values",1.03
same,normalized growth,"locus YBR279W, strain paf1, hits give low values",1
same,normalized growth,"locus YCL011C, strain gbp2, hits give low values",1.02
same,normalized growth,"locus YCL016C, strain dcc1, hits give low values",1.01
same,normalized growth,"locus YCL029C, strain bik1, hits give low values",1.02
same,normalized growth,"locus YCL061C, strain MRC1, hits give low values",1.02
same,normalized growth,"locus YCL069W, strain vba3, hits give low values",1.03
same,normalized growth,"locus YCR088W, strain abp1, hits give low values",1.03
same,normalized growth,"locus YDL005C, strain med2, hits give low values",1.02
same,normalized growth,"locus YDL035C, strain GPR1, hits give low values",0.996
same,normalized growth,"locus YDL040C, strain nat1, hits give low values",1.02
same,normalized growth,"locus YDL074C, strain BRE1, hits give low values",1.04
same,normalized growth,"locus YDL101C, strain DUN1, hits give low values",1.03
same,normalized growth,"locus YDL185W, strain tfp1, hits give low values",1.01
same,normalized growth,"locus YDL192W, strain arf1, hits give low values",1.02
same,normalized growth,"locus YDR001C, strain nth1, hits give low values",1.02
same,normalized growth,"locus YDR069C, strain doa4, hits give low values",1.01
same,normalized growth,"locus YDR101C, strain arx1, hits give low values",1.01
same,normalized growth,"locus YDR137W, strain rgp1, hits give low values",0.803 (active)
same,normalized growth,"locus YDR159W, strain sac3, hits give low values",1.03
same,normalized growth,"locus YDR162C, strain NBP2, hits give low values",1.01
same,normalized growth,"locus YDR195W, strain ref2",1.09
same,normalized growth,"locus YDR297W, strain sur2, hits give low values",1.01
same,normalized growth,"locus YDR318W, strain mcm21, hits give low values",1.01
same,normalized growth,"locus YDR334W, strain swr1, hits give low values",1.02
same,normalized growth,"locus YDR335W, strain msn5, hits give low values",1.03
same,normalized growth,"locus YDR388W, hits give low values",1.02
same,normalized growth,"locus YDR392W, strain spt3, hits give low values",0.957
same,normalized growth,"locus YDR502C, strain sam2, hits give low values",1.01
same,normalized growth,"locus YEL003W, strain gim4, hits give low values",0.995
same,normalized growth,"locus YEL037C, strain rad23, hits give low values",1.02
same,normalized growth,"locus YEL061C, strain CIN8 (second series), hits give low values",1.02
same,normalized growth,"locus YEL061C, strain CIN8, hits give low values",1.01
same,normalized growth,"locus YER015W, strain faa2, hits give low values",1.03
same,normalized growth,"locus YER016W, strain bim1, hits give low values",1.02
same,normalized growth,"locus YER110C, hits give low values",1.03
same,normalized growth,"locus YER111C, strain swi4, hits give low values",1.03
same,normalized growth,"locus YER155C, strain BEM2 (second series), hits give low values",1.02
same,normalized growth,"locus YER155C, strain BEM2, hits give low values",1
same,normalized growth,"locus YER167W, strain BCK2, hits give low values",0.996
same,normalized growth,"locus YFR010W, strain ubp6, hits give low values",1.02
same,normalized growth,"locus YGL078C, strain dbp3, hits give low values",1.01
same,normalized growth,"locus YGL086W, strain mad1, hits give low values",1.02
same,normalized growth,"locus YGL167C, strain pmr1, hits give low values",1.02
same,normalized growth,"locus YGL173C, strain kem1, hits give low values",1.03
same,normalized growth,"locus YGL227W, strain vid30, hits give low values",1.04
same,normalized growth,"locus YGL240W, strain doc1, hits give low values",1.03
same,normalized growth,"locus YGL248W, strain PDE1, hits give low values",1.03
same,normalized growth,"locus YGL253W, strain hxk2, hits give low values",1.02
same,normalized growth,"locus YGR135W, strain pre9, hits give low values",1.02
same,normalized growth,"locus YGR252W, strain gcn5, hits give low values",1
same,normalized growth,"locus YHR013C, strain ard1, hits give low values",1.05
same,normalized growth,"locus YHR027C, strain rpn1, hits give low values",1.02
same,normalized growth,"locus YHR030C, strain SLT2, hits give low values",1.01 and 1.08
same,normalized growth,"locus YHR079C, strain IRE1 (second series), hits give low values",1.02
same,normalized growth,"locus YHR079C, strain IRE1, hits give low values",1.05
same,normalized growth,"locus YHR094C, strain hxt1, hits give low values",1.01
same,normalized growth,"locus YHR129C, strain ARP1, hits give low values",1.01
same,normalized growth,"locus YHR142W, strain chs7, hits give low values",1.06
same,normalized growth,"locus YHR200W, strain rpn10, hits give low values",1.02
same,normalized growth,"locus YIL066C, strain RNR3, hits give low values",1.01
same,normalized growth,"locus YIL073C, strain SPO22, hits give low values",1.04
same,normalized growth,"locus YIL125W, strain kgd1, hits give low values",1.03
same,normalized growth,"locus YIR030C, strain dcg1, hits give low values",1.02
same,normalized growth,"locus YJL092W, strain hpr5, hits give low values",1.02
same,normalized growth,"locus YJL095W, strain BCK1 (second series), hits give low values",1.02
same,normalized growth,"locus YJL095W, strain BCK1, hits give low values",1.04 and 1.03
same,normalized growth,"locus YJL115W, strain asf1, hits give low values",1.01
same,normalized growth,"locus YJL129C, strain trk1, hits give low values",1
same,normalized growth,"locus YJL134W, strain LCB3, hits give low values",1.01
same,normalized growth,"locus YJL154C, strain vps35, hits give low values",1.04
same,normalized growth,"locus YJL164C, strain tpk1, hits give low values",1.03
same,normalized growth,"locus YJL166W, strain qcr8, hits give low values",1.02
same,normalized growth,"locus YJL168C, strain set2, hits give low values",1.02
same,normalized growth,"locus YJL187C, strain SWE1 (second series), hits give low values",1.03
same,normalized growth,"locus YJL187C, strain SWE1, hits give low values",1.02
